Results reported in PubChem BioAssay AID1347044 (National Center for Advancing Translational Sciences (NCATS), 2019).
About 1,100 (79%) of roughly 1,400 compounds were called active. Inconclusive results (about 20%) are left out. Calls follow the shape of the full dose curve. The set was probably picked from earlier hits. The list is a sample of the results.
Also: nearly all actives have a fitted effect of over 70% in size.
Potency is read from the fitted curve at half-maximal effect.

These compounds were tested against Atrial natriuretic peptide receptor 1 (Homo sapiens) (UniProt P16066) (assay: Natriuretic polypeptide receptor (hNpr1) antagonism - Confirmation). Conditions: HEK293 hNpr1 cGMP GloSensor luminescence, ANP-stimulated; series mostly up to 57.6 µM; activity change, negative = inhibition: at the top concentration.
Atrial natriuretic peptide receptor 1 (Homo sapiens), sequence (P16066 whole entry, looked up, the tested form may be a part): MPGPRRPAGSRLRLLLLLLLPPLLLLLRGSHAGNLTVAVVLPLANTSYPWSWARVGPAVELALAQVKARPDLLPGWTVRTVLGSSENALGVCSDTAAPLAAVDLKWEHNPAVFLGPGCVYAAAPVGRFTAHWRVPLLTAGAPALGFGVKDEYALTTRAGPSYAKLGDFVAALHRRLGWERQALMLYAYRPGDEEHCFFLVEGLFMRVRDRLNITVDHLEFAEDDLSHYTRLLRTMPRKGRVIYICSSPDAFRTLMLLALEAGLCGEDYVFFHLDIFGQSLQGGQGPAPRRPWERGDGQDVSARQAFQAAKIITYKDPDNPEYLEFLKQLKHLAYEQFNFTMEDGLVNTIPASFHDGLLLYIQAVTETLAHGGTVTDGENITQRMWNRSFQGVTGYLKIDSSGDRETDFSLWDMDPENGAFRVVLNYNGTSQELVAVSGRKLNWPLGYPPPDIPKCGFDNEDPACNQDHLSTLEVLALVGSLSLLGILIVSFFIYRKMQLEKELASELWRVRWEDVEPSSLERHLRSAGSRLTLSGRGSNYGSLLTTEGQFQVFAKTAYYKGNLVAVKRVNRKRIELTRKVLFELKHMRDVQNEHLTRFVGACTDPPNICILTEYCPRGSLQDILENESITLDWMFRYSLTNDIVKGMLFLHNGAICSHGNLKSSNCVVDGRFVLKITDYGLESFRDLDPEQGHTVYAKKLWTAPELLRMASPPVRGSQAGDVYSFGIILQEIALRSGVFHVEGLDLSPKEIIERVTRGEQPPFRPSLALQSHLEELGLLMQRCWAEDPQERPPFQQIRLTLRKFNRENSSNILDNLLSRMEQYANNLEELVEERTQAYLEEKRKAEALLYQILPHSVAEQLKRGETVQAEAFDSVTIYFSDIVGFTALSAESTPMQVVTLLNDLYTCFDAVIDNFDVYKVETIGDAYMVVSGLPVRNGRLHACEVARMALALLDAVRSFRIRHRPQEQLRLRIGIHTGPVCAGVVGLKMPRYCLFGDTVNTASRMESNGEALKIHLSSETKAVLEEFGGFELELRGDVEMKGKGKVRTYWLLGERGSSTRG
Protocol: In order to identify small molecular compounds that inhibit the hNpr1 receptor we developed a high-throughput assay to measure inhibition of the guanylate cyclase activity of the receptor. cGMP production was measured using a circular permutated Firefly luciferase (FLuc) enzyme functionally linked to the cGMP binding domain of human phosphodiesterase 5 (GloSensor technology pGS-40F, (Fan, F. et al. 2008). The cGMP-sensor was expressed in human embryonic kidney 293 (HEK-293) cells and FLuc activity was measured after stimulation with hNrp agonist peptide. hNrp agonists activates the receptor's associated guanylyl cyclase (GC) domain producing cGMP which then binds to the GloSensor resulting in FLuc activation, the enzymatic activity of which can be measured as bioluminescence with addition of luciferin substrate. A cytotoxicity counter-screen using the HEK-hNpr1-cGMP-sensor cells was also performed on the follow-up compounds. F. Fan, B. F. Binkowski, B. L. Butler, P. F. Stecha, M. K. Lewis, K. V. Wood, Novel genetically encoded biosensors using firefly luciferase. ACS Chem Biol 3, 346-351 (2008).
PROTOCOL TABLES (as described by Inglese J, Shamu CE and Guy RK. 2007) SEQUENCE No. (e.g., 1, 2, 3, etc.); PARAMETER (e.g., Cells, Incubation, Reagent, etc.); VALUE and DESCRIPTION. GLOSENSOR PROTOCOL 1. Cells. Seed 1500 HEK293 cGMP-sensor cells expressing hNpr1 per well in 4uL into Greiner 1536-well white/solid bottom high base, tissue culture-treated plates. 2. Incubation. Incubate plated cells at 37C in 5% CO2, 95% RH overnight. 3. Reagent. Add 1uL per well GloSensor reagent from Promega (2% final concentration) or CO2 independent media vehicle control to respective columns of Greiner 1536-well plates. 4. Incubation. Incubate plated cells at room temperature for 2 h, protect from light. 5. Compounds. Library compounds and A-71915 control added at 23 nL per well, transferred by Pin Tool. 6. Incubation. Incubate plated cells for 30 min. at room temperature, protect from light. 7. Detector. GloSensor baseline pre-read luminescence measured using CCD-based camera (Viewlux). 8. Compound. Add 1uL of hNppA peptide to 0.1 nM final concentration to stimulate hNpr1 or CO2 independent media as vehicle control. 9. Incubation. Incubate treated cells at room temperature for 20 min., protect from light. 10. Detector. GloSensor post-hNppA luminescence measured using CCD-based camera (Viewlux). NOTES (numbers refer to Sequence numbers above) 1. HEK293 cells expressing hNpr1 and GIP/pGS-40F grown to 85-95% confluence (48-72 h) in T175 culture flasks (CO2 independent media supplemented with 10% FBS, 1% Pen/Strep antibiotics and 1 ug/mL puromycin). Trypsinize and harvest cells from T175 culture flasks and filter through 40 um cell strainer. Cells counted with Invitrogen Countess (30,000,000 - 50,000,000 cells/flask). Cells diluted to a final concentration of 375 cells/uL in CO2 independent media and a Millipore multidrop used to dispense 1500 cells per well (4uL/well) into 13 1536-well Greiner White/Solid bottom, high base tissue-culture treated (TC) plates and one Aurora 1536-well Black/Clear bottom, low base, TC plate (for visual inspection of cell health throughout the duration of the assay). 2. Cells incubated overnight at ambient temperature, 24 h. at 37C in 95% RH incubator protected from light, covered with metal lid with gas-exchange holes. 3. Prepare GloSensor Reagent (Promega): Reconstitute GloSensor luciferase substrate by adding 8.2mL Hepes buffer to 250mg substrate, mix well, protect from light and stored at -80C. Prepare a fresh 12% GloSensor solution in CO2 independent supplemented plating media (see above). Mix well and store at ambient temperature, protected from light. 1uL 12% GloSensor Luciferase Reagent added (2% final concentration) to respective columns of 13 x 1536-well Greiner plate with BioRaptr, 1uL CO2 independent plating media added to respective columns as vehicle control with BioRaptr. 4. […]
In the case of `COc1cccc(CNC(=O)Cn2c(N(C)Cc3ccccc3)nc(C)cc2=O)c1OC`, the Potency is reported as 24.3 µM (active). `CN1CCN(C(=O)C(C)(C)Oc2nn(Cc3cccc(Cl)c3)c3ccccc23)CC1` was tested, and the Potency was 28 µM (active). For `O=C(NCC1CC1)c1nc2c(o1)CCN(Cc1cccc(F)c1F)CC2`, the Potency was 28 µM (active). In the case of `Cc1cccc(C(=O)N2CCC(Oc3ccc(-c4noc(C(C)C)n4)cc3)C2)c1` (centres undefined), the Potency is reported as 27.3 µM (active). With `Cc1c[nH]c(CN2CCCC(CCc3ccc(F)cc3F)C2)c(C)c1=O` (centres undefined) the Potency was 3.43 µM (active). `CCc1ccc(C(=O)N2CCN(c3cc(-c4ccc(F)cc4)[nH]n3)CC2)cc1` was tested, and the Potency was 24.3 µM (active). `COc1ccc(C2Cn3nnc(C(=O)N4CCN(C(=O)c5ccc(C)cc5C)CC4)c3CO2)cc1` (centres undefined) was tested, and the Potency was 24.3 µM (active). In the case of `CC(C)c1nncn1C1CCN(S(=O)(=O)c2cccc(Br)c2)CC1`, the Potency is reported as 19.3 µM (active). For `COc1ccc(CCNC(=O)c2noc(-c3ccc(C)cc3)n2)cc1OC`, the Potency was 24.3 µM (active). `CC1(C(=O)NCc2ccc3c(c2)OCO3)CCc2cnc(NCc3ccccc3)nc21` (centres undefined) was tested, and the Potency was 35.3 µM (active). In the case of `O=[S+]1([O-])NCC2(CCCN(Cc3ccc(C(F)(F)F)cc3)C2)Oc2ncccc21` (centres undefined), the Potency is reported as 24.3 µM (active). In the case of `O=C(c1cc(F)ccc1Cl)N1CCN(c2cc(-c3ccc(F)cc3)[nH]n2)CC1`, the Potency is reported as 27.3 µM (active). For `COc1ccc(-c2noc(CC3CCN(C(=O)Cc4ccc(OC)c(OC)c4)CC3)n2)cc1`, the Potency was 3.43 µM (active). `O=C(c1ccc(Cl)cc1)N1CCCC(n2cc(-c3nc(-c4ccccc4)no3)nn2)C1` (centres undefined) was tested, and the Potency was 19.3 µM (active). In the case of `O=C(c1ccccn1)N1CC(Oc2ccc(-c3noc(C4CC4)n3)cc2)C1`, the Potency is reported as 17.2 µM (active). `Cc1nn2c(c1-c1ccccc1-c1ccccc1)N(CC1CC1)CCC2` was tested, and the Potency was 2.8 µM (active). For `CCN(CCCNC(=O)c1nnn2cc(-c3ccccc3)[nH]c(=O)c12)c1ccccc1`, the “activity change, negative = inhibition” value was -27.6% (inactive). `O=C(NCc1nnc2cc(-c3nc(C4CC4)no3)ccn12)c1ccc(F)cc1Cl` was tested, and the Potency was 17.2 µM (active). For `COc1ccc(-c2noc(CC3CCN(C(=O)CC4CCCCC4)CC3)n2)cc1`, the Potency was 10.9 µM (active). In the case of `COc1ccc(-c2noc(CC3CCN(C(=O)Cc4ccccc4)CC3)n2)cc1`, the Potency is reported as 24.3 µM (active). With `O=C1NCN(Cc2ccc(Cl)cc2)C12CCN(Cc1ccccc1)CC2` the Potency was 15.3 µM (active). For `COc1ccc(-c2noc(CC3CCN(C(=O)Cc4ccc(C)cc4)CC3)n2)cc1`, the Potency was 27.3 µM (active). With `COc1ccccc1Nc1cnc2ccc(N(C)Cc3cccnc3)nn12` the Potency was 31.4 µM (active). In the case of `O=C(c1ccc2cc[nH]c2c1)N1CCC2(CC1)N=C(c1ccc(Cl)cc1)NO2`, the Potency is reported as 19.3 µM (active). With `CC1=NS(=O)(=O)N(C)C=C1C(=O)OCc1nc(-c2ccc(C)cc2)no1` the Potency was 10.9 µM (active). `Cc1cc(CNC(=O)c2ccc(-c3ccccc3Cl)o2)n(C)n1` was tested, and the Potency was 24.3 µM (active). `Cc1cc(N2CCCC(Cn3cc(Cc4ccccc4)nn3)C2)nc(N)n1` (centres undefined) was tested, and the Potency was 6.11 µM (active). In the case of `Cc1cccc(CN2CCc3nc(C(=O)Nc4ccc(Cl)cc4)oc3CC2)c1`, the Potency is reported as 9.94 µM (active). With `CN(Cc1csc(-c2ccccc2)n1)c1cc(C2CC(O)C2)nc(N)n1` (centres undefined) the Potency was 2.43 µM (active).
